From PubChem BioAssay (NCATS)
Records with an inconclusive call do not appear. Calls of active or inactive are those of the source. The call rests on the fitted dose curve; in most records, active means well fitted curve in the direction sought with a large enough effect; inconclusive means small, poorly fitted or top-dose-only effect, or another doubt; inactive means no such curve, though single readings can be large; an effect the other way counts as inactive or inconclusive.

Columns and labels:
[1] = system: MCC-13; assay: qHTS assay to identify novel small-molecules to repurpose for Merkel cell carcinoma treatment (AID 1296009); conditions: MCC and control cell lines, CellTiter-Glo viability, 72 h; series mostly up to 46 µM; further: nearly all actives have a fitted effect of over 60% in size
Summary of the method: (§1)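 Viability readout: ATP luminescence (CellTiter-Glo) after 72 hr drug exposure at 37 degree celsius. Dose-response format was 8 points for NPC and 11 points for MIPE; data normalized to in-plate controls.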

[2] = system: MCC-26; assay: as above; conditions: MCC and control cell lines, CellTiter-Glo viability, 72 h; series mostly up to 46 µM
Summary of the method: as §1

[3] = system: MKL-1; assay: as above; conditions: MCC and control cell lines, CellTiter-Glo viability, 72 h; series mostly up to 46 µM
Summary of the method: as §1

[4] = system: MKL-2; assay: as above; conditions: MCC and control cell lines, CellTiter-Glo viability, 72 h; series mostly up to 46 µM
Summary of the method: as §1

[5] = system: NIH3T3; assay: as above; conditions: MCC and control cell lines, CellTiter-Glo viability, 72 h; at 44.8 µM (top of the series) unless noted
Summary of the method: as §1

[6] = system: UISO; assay: as above; conditions: MCC and control cell lines, CellTiter-Glo viability, 72 h; series mostly up to 46 µM
Summary of the method: as §1

[7] = system: WaGa; assay: as above; conditions: MCC and control cell lines, CellTiter-Glo viability, 72 h; series mostly up to 46 µM
Summary of the method: as §1

[8] = system: C33A; assay: Primary qHTS to identify gynecologic anti-cancer compounds using libraries of approved drugs and bioactive compounds (AID 1345084); conditions: Gynecologic cancer cell panel viability, ATPlite luminescence, 48 h; series mostly up to 57.5 µM; further: nearly all actives have a fitted effect of over 55% in size
Summary of the method: (§2)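 48 h compound exposure at 37 C, 5% CO2; five-point qHTS. ATPlite luminescence readout of cell ATP.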

[9] = system: CAOV3; assay: as above; conditions: Gynecologic cancer cell panel viability, ATPlite luminescence, 48 h; series mostly up to 57.5 µM
Summary of the method: as §2

[10] = system: CASKI; assay: as above; conditions: Gynecologic cancer cell panel viability, ATPlite luminescence, 48 h; series mostly up to 57.5 µM
Summary of the method: as §2
On the % scale 0 is the no-effect control and ±100 the full control effect.

CC[N+]1(C)CCCC(OC(=O)C(O)(c2ccccc2)c2ccccc2)C1 (centres undefined)
inactive: Potency [1] | Potency [2] | Potency [3] | Potency [4] | outcome [5] | Potency [6] | Potency [7] | Potency [8] | Potency [9] | Potency [10]

CCN(CC)CCOC(=O)C(O)(c1ccccc1)c1ccccc1
inactive: Potency [1] | Potency [2] | Potency [3] | Potency [4] | outcome [5] | Potency [6] | Potency [7] | Potency [8] | Potency [9] | Potency [10]

CCOP(=S)(OCC)Oc1cc(C)nc(C(C)C)n1
inactive: Potency [1] | Potency [2] | Potency [3] | Potency [4] | Potency [6] | Potency [7] | Potency [8] | Potency [9] | Potency [10]

CC(=O)[C@H]1CC[C@H]2[C@@H]3CC[C@H]4C[C@](C)(O)CC[C@]4(C)[C@H]3CC[C@]12C
inactive: Potency [1] | Potency [2] | Potency [3] | Potency [4] | outcome [5] | Potency [6] | Potency [7] | Potency [8] | Potency [9] | Potency [10]

NCC(CC(=O)O)c1ccc(Cl)cc1 (centres undefined)
inactive: activity change, negative = cytotoxicity [1] -6.05% [at 0.597 µM] | activity change, negative = cytotoxicity [2] -16.1% [at 0.597 µM] | activity change, negative = cytotoxicity [3] -6.57% [at 0.597 µM] | activity change, negative = cytotoxicity [4] -11.6% [at 0.597 µM] | activity change, negative = cytotoxicity [6] -4.03% [at 0.597 µM] | activity change, negative = cytotoxicity [7] -6.81% [at 0.597 µM] | activity change, negative = cytotoxicity [8] 1.19% [at 0.462 µM] | activity change, negative = cytotoxicity [9] 8.76% [at 0.462 µM] | activity change, negative = cytotoxicity [10] 17.3% [at 0.462 µM]

CC(C)(N)Cc1ccc(Cl)cc1
inactive: Potency [1] | Potency [2] | Potency [3] | Potency [4] | outcome [5] | Potency [6] | Potency [7] | Potency [8] | Potency [9] | Potency [10]

Cc1ncc(CNC(=O)N(CCCl)N=O)c(N)n1
inactive: Potency [1] | Potency [2] | Potency [3] | Potency [4] | Potency [6] | Potency [7] | Potency [8] | Potency [9] | Potency [10]

C#CCOC(C(=O)OCCN(C)C)(c1ccccc1)c1ccccc1
inactive: Potency [1] | Potency [2] | Potency [3] | Potency [4] | outcome [5] | Potency [6] | Potency [7] | Potency [8] | Potency [9] | Potency [10]

O=C(O)c1ccc2[nH]cc(CCCCN3CC=C(c4ccccc4)CC3)c2c1
inactive: Potency [1] | Potency [2] | Potency [3] | Potency [4] | outcome [5] | Potency [6] | Potency [7] | Potency [8] | Potency [9] | Potency [10]

CN(C)CCc1ccc(O)cc1
inactive: Potency [1] | Potency [2] | Potency [3] | Potency [4] | Potency [6] | Potency [7] | Potency [8] | Potency [9] | Potency [10]

c1ccc(C2CC2)c(OCC2=NCCN2)c1
inactive: Potency [1] | Potency [2] | Potency [3] | Potency [4] | Potency [6] | Potency [7] | Potency [8] | Potency [9] | Potency [10]

O=c1oc2ccccc2c(O)c1C(CC(O)c1ccc(-c2ccc(Br)cc2)cc1)c1ccccc1 (centres undefined)
inactive: Potency [1] | Potency [2] | Potency [3] | Potency [4] | Potency [6] | Potency [7] | Potency [8] | Potency [9] | Potency [10]

CN1CCN(C(=O)O[C@H]2c3nccnc3C(=O)N2c2ccc(Cl)cn2)CC1
inactive: Potency [1] | Potency [2] | Potency [3] | Potency [4] | Potency [6] | Potency [7] | Potency [8] | Potency [9] | Potency [10]

CN(C)[C@@H]1C(=O)C(C(N)=O)=C(O)[C@@]2(O)C(=O)C3=C(O)c4c(O)cccc4[C@@](C)(O)[C@H]3C[C@@H]12
inactive: Potency [1] | Potency [2] | Potency [3] | Potency [4] | Potency [6] | Potency [7] | Potency [8] | Potency [9] | Potency [10]

Oc1ccccc1-c1ccccc1
inactive: Potency [1] | Potency [2] | Potency [3] | Potency [4] | outcome [5] | Potency [6] | Potency [7] | Potency [8] | Potency [9] | Potency [10]

CC(C)CC(N(C)C)C1(c2ccc(Cl)cc2)CCC1 (centres undefined)
inactive: Potency [1] | Potency [2] | Potency [3] | Potency [4] | outcome [5] | Potency [6] | Potency [7] | Potency [8] | Potency [9]

C=C1CC[C@@]2(O)[C@H]3Cc4ccc(O)c5c4[C@@]2(CCN3CC2CC2)[C@H]1O5
inactive: Potency [1] | Potency [2] | Potency [3] | Potency [4] | outcome [5] | Potency [6] | Potency [7] | Potency [8] | Potency [9] | Potency [10]

CCC(COC(=O)c1cc(OC)c(OC)c(OC)c1)(c1ccccc1)N(C)C (centres undefined)
inactive: Potency [1] | Potency [2] | Potency [3] | Potency [4] | outcome [5] | Potency [6] | Potency [7] | Potency [8] | Potency [9] | Potency [10]

N[C@@H]1C[C@H]1c1ccccc1
inactive: Potency [1] | Potency [2] | Potency [3] | Potency [4] | Potency [6] | Potency [7] | Potency [8] | Potency [9]

FC(F)(F)c1cccc(C2=CCN(CCc3ccc4ccccc4c3)CC2)c1
inactive: Potency [1] | Potency [2] | Potency [3] | Potency [4] | outcome [5] | Potency [6] | Potency [7] | Potency [8] | Potency [9] | Potency [10]
